# PMC7862700, “An all-to-all approach to the identification of sequence-specific readers for epigenetic DNA modifications on cytosine”
# Legend:
# Experiment in all cases: DAPPL (digital affinity profiling via proximity ligation, sequencing); 10 mM Tris-HCl pH 7.5, 50 mM NaCl, 1 mM DTT, 4% glycerol, room temperature, 30 min; GST-TFs on glutathione beads, 16-mer random dsDNA library, 0.1% formaldehyde crosslink after washing; high values mean tight binding
# FLI1 = target: T1, FLI1 (Homo sapiens, UniProt Q01543 1-452); conditions: protein: recombinant; tags: N-terminal GST; dsDNA, one strand shown
# T1 sequence: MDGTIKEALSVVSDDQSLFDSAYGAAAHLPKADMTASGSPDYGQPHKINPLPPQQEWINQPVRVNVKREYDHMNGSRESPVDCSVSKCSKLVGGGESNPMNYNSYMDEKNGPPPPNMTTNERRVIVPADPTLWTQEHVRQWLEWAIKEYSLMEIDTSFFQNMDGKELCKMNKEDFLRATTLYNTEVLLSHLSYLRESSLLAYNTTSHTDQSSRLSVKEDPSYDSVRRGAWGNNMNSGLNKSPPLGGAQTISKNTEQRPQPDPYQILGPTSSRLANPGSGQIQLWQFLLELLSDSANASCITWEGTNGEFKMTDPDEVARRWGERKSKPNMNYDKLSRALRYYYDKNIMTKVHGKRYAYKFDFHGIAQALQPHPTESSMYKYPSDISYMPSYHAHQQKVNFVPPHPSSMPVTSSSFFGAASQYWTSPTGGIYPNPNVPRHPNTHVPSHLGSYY
# How it was run: (§1)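 GST fusions of human transcription factors were expressed in yeast and captured with glutathione beads. Once given DNA barcodes and pooled alongside a tag-only sample, they were incubated for 30 min at room temperature with 200 nmole of a random double-stranded 16-mer DNA library in Tris/NaCl/DTT/glycerol buffer, then washed, crosslinked (0.1% formaldehyde), proximity-ligated, PCR-amplified and sequenced on an Illumina NextSeq500. The binding signal of each hexamer is its read frequency for a factor divided by its frequency for the tag-only sample.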
# ELK1 = target: T2, ELK1 (Homo sapiens, UniProt P19419 1-428); conditions: protein: recombinant; tags: N-terminal GST; dsDNA, one strand shown
# T2 sequence: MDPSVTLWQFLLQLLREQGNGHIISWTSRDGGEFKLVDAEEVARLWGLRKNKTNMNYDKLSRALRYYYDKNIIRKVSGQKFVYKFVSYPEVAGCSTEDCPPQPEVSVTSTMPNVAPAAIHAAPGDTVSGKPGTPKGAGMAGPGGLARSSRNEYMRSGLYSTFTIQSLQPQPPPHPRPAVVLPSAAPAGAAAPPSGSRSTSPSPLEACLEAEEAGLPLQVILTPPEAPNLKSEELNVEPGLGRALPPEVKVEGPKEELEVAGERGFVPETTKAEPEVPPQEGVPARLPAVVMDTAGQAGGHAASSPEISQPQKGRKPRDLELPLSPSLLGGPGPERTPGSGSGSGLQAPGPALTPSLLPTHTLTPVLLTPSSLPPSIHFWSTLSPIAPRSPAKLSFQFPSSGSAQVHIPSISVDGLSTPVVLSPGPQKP
# How it was run: as §1
# GABPA = target: T3, GABPA (Homo sapiens, UniProt Q06546 1-454); conditions: protein: recombinant; tags: N-terminal GST; dsDNA, one strand shown
# T3 sequence: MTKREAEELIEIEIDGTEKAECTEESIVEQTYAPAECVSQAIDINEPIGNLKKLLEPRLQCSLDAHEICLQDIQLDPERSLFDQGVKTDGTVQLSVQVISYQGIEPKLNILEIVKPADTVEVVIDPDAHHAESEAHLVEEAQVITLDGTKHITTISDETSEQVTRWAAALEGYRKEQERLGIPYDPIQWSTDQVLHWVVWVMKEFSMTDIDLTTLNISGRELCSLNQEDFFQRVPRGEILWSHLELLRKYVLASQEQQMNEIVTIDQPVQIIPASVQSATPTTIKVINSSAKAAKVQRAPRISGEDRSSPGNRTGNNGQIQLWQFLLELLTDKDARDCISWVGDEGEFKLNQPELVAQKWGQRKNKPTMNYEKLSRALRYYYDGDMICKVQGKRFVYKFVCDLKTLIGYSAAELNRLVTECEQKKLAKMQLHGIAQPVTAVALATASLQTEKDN
# How it was run: as §1
# ERG = target: T4, ERG (Homo sapiens, UniProt P11308 1-479); conditions: protein: recombinant; tags: N-terminal GST; dsDNA, one strand shown
# T4 sequence: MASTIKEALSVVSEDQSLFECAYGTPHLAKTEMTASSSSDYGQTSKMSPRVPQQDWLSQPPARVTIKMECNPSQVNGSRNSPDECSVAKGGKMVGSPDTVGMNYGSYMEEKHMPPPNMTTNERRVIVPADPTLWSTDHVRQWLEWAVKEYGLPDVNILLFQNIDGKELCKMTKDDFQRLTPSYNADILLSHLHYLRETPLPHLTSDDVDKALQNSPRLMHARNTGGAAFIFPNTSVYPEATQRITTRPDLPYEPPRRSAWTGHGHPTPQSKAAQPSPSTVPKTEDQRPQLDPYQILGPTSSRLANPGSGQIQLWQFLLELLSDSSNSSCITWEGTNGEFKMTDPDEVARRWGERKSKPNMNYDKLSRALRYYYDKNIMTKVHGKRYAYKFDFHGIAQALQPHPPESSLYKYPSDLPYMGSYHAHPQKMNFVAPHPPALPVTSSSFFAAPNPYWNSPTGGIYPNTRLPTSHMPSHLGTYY
# How it was run: as §1
# ELF1 = ELF1 (Homo sapiens, UniProt P32519 1-619); conditions: protein: recombinant; tags: N-terminal GST; dsDNA, one strand shown
# Sequence of ELF1 (P32519 whole entry): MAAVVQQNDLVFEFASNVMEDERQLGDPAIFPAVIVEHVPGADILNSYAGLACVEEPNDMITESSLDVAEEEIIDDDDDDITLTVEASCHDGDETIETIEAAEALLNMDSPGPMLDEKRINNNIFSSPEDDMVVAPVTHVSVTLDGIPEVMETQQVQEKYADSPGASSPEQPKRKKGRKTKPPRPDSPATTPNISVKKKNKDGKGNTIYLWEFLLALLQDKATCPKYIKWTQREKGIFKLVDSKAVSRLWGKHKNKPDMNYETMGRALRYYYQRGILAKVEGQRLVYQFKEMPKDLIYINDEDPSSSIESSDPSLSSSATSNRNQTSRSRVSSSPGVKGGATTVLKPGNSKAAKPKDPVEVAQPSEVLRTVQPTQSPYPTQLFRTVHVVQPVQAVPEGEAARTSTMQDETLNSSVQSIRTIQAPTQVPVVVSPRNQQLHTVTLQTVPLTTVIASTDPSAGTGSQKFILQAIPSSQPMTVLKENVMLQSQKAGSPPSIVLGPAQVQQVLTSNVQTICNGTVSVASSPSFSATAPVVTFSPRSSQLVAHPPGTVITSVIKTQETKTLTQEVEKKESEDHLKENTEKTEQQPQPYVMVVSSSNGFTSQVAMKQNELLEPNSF
# How it was run: as §1
# EHF = target: T5, EHF (Homo sapiens, UniProt Q9NZC4 1-300); conditions: protein: recombinant; tags: N-terminal GST; dsDNA, one strand shown
# T5 sequence: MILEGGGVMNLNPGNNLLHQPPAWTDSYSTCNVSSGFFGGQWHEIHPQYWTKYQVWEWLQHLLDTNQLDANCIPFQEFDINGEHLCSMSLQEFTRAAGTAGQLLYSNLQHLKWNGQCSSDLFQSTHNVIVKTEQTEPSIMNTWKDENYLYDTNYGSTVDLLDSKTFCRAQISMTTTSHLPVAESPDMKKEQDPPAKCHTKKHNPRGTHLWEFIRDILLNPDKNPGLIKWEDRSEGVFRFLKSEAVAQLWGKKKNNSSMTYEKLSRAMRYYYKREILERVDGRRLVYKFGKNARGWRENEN
# How it was run: as §1
# SPI1 = SPI1 (Homo sapiens, UniProt P17947 1-270); conditions: protein: recombinant; tags: N-terminal GST; dsDNA, one strand shown
# How it was run: as §1
# SPIB = SPIB (Homo sapiens, UniProt Q01892 1-262); conditions: protein: recombinant; tags: N-terminal GST; dsDNA, one strand shown
# Sequence of SPIB (Q01892 whole entry): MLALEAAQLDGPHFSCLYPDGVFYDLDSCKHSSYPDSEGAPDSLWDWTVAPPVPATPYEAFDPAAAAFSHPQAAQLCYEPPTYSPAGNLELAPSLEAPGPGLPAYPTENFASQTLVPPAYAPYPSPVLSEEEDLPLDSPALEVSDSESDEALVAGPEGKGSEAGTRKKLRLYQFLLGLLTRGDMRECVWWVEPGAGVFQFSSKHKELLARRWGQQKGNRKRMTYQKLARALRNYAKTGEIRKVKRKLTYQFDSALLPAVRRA
# How it was run: as §1
# ELK3 = target: T6, ELK3 (Homo sapiens, UniProt P41970 1-407); conditions: protein: recombinant; tags: N-terminal GST; dsDNA, one strand shown
# T6 sequence: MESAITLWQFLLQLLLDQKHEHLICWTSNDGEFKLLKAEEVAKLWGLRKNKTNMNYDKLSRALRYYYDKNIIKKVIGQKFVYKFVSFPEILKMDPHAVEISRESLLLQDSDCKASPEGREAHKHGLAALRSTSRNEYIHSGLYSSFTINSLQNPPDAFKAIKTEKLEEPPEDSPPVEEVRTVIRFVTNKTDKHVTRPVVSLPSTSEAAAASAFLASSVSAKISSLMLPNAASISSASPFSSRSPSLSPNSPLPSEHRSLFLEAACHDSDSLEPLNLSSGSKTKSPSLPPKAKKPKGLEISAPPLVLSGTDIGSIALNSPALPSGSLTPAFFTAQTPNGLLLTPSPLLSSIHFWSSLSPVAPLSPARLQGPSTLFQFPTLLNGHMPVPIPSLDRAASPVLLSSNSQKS
# How it was run: as §1
# FEV = target: T7, FEV (Homo sapiens, UniProt Q99581 1-238); conditions: protein: recombinant; tags: N-terminal GST; dsDNA, one strand shown
# T7 sequence: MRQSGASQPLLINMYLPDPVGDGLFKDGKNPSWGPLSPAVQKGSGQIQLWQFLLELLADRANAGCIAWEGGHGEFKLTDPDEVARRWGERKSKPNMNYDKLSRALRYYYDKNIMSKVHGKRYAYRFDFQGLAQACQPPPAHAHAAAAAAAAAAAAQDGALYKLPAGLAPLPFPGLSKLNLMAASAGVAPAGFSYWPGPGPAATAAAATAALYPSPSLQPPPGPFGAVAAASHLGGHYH
# How it was run: as §1
# ETV5 = ETV5 (Homo sapiens, UniProt P41161 1-510); conditions: protein: recombinant; tags: N-terminal GST; dsDNA, one strand shown
# Sequence of ETV5 (P41161 whole entry): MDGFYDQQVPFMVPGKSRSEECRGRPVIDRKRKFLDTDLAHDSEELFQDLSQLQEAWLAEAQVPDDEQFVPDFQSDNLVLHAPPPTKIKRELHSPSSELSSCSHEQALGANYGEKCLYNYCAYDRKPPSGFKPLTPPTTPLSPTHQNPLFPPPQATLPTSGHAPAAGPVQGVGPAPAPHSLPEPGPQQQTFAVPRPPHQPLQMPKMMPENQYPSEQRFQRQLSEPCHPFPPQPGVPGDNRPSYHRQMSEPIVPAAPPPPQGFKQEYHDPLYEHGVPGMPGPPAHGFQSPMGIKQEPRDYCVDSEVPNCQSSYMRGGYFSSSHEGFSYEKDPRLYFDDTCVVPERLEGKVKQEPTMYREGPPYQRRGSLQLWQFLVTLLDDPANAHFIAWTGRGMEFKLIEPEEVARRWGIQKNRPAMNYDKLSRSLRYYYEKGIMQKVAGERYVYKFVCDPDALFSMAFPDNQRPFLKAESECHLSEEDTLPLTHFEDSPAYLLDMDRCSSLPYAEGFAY
# How it was run: as §1
# HSF1 = HSF1 (Homo sapiens, UniProt Q00613 1-529); conditions: protein: recombinant; tags: N-terminal GST; chain copies: 3; dsDNA, one strand shown
# Sequence of HSF1 (Q00613 whole entry): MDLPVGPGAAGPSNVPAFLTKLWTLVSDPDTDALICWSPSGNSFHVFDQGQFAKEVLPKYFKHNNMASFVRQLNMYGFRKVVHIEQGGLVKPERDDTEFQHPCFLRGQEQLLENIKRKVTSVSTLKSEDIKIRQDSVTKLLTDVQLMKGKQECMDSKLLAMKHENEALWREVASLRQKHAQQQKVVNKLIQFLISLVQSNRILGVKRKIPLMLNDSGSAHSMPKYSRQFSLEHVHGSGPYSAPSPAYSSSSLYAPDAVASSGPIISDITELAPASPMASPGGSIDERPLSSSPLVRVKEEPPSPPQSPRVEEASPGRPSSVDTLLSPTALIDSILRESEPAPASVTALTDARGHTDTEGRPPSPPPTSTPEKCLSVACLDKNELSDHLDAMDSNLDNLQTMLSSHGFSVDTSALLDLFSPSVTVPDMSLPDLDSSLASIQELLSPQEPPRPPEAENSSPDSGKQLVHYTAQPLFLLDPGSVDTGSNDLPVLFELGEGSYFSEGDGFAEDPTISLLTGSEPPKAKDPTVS
# How it was run: as §1
# SPIC = target: T8, SPIC (Homo sapiens, UniProt Q8N5J4 1-248); conditions: protein: recombinant; tags: N-terminal GST; dsDNA, one strand shown
# T8 sequence: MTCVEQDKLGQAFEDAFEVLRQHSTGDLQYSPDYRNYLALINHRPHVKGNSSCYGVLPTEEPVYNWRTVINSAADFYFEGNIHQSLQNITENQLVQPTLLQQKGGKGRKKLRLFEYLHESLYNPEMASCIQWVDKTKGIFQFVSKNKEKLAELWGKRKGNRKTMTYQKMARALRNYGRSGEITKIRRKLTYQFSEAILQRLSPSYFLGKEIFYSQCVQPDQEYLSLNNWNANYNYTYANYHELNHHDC
# How it was run: as §1
# ELF4 = ELF4 (Homo sapiens, UniProt Q99607 1-663); conditions: protein: recombinant; tags: N-terminal GST; dsDNA, one strand shown
# Sequence of ELF4 (Q99607 whole entry): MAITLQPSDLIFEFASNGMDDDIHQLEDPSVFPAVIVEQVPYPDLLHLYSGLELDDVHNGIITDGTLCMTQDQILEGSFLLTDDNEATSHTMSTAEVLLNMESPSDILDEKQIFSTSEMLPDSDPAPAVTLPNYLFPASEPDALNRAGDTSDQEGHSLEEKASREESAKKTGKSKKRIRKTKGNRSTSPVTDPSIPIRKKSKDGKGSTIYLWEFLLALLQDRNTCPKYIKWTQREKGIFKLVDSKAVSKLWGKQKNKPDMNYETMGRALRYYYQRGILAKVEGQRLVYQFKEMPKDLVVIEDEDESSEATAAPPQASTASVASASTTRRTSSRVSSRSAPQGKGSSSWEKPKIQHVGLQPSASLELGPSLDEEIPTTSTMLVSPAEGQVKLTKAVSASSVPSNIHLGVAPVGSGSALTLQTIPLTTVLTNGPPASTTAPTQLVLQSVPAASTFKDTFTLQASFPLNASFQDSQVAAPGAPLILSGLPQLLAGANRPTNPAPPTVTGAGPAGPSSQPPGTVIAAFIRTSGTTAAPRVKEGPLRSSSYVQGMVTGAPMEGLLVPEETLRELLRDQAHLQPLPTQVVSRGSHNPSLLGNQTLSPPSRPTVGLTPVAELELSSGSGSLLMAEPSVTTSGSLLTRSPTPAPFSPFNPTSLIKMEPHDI
# How it was run: as §1
# ELK4 = target: T9, ELK4 (Homo sapiens, UniProt P28324-2 1-405); conditions: protein: recombinant; tags: N-terminal GST; dsDNA, one strand shown
# T9 sequence: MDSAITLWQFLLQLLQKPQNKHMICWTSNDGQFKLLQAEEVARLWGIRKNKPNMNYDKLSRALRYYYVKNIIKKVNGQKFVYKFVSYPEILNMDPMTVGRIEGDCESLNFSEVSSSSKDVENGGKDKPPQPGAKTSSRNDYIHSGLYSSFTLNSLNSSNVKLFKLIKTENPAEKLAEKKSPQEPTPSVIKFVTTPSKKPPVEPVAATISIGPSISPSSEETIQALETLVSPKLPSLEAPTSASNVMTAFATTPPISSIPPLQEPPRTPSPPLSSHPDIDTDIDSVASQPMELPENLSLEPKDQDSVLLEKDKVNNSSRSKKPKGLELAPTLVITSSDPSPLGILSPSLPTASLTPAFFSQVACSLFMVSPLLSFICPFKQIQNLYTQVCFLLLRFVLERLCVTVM
# How it was run: as §1
# ETV2 = target: T10, ETV2 (Homo sapiens, UniProt O00321 1-342); conditions: protein: recombinant; tags: N-terminal GST; dsDNA, one strand shown
# T10 sequence: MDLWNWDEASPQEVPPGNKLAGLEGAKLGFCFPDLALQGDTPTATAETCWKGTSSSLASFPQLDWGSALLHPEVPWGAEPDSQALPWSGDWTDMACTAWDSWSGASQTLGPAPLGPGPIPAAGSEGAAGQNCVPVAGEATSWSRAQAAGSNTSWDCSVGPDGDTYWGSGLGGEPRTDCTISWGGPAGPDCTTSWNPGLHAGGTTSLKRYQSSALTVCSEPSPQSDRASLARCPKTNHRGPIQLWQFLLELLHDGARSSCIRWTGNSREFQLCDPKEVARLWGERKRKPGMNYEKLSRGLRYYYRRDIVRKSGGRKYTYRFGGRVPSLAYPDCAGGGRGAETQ
# How it was run: as §1
# ELF3 = target: T11, ELF3 (Homo sapiens, UniProt P78545 1-371); conditions: protein: recombinant; tags: N-terminal GST; dsDNA, one strand shown
# T11 sequence: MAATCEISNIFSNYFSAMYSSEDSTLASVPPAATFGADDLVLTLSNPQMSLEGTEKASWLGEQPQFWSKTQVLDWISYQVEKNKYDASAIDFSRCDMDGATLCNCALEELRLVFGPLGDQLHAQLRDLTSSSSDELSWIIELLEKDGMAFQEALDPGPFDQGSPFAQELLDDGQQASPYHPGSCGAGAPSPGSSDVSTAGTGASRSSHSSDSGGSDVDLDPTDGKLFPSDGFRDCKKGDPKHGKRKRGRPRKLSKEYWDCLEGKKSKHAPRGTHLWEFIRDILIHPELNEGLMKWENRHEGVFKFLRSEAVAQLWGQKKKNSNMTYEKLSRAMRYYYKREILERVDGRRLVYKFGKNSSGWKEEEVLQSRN
# How it was run: as §1
# CRX = CRX (Homo sapiens, UniProt O43186 1-299); conditions: protein: recombinant; tags: N-terminal GST; dsDNA, one strand shown
# Sequence of CRX (O43186 whole entry): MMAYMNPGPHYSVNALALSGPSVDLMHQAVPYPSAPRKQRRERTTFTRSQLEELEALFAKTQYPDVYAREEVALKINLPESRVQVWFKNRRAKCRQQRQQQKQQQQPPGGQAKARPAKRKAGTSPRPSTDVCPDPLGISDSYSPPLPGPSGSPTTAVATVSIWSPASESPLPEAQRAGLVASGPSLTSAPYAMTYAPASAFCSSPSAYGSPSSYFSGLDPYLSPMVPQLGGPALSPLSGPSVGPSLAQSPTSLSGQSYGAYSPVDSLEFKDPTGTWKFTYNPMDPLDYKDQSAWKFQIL
# How it was run: as §1
# ETV1 = ETV1 (Homo sapiens, UniProt P50549 1-477); conditions: protein: recombinant; tags: N-terminal GST; dsDNA, one strand shown
# Sequence of ETV1 (P50549 whole entry): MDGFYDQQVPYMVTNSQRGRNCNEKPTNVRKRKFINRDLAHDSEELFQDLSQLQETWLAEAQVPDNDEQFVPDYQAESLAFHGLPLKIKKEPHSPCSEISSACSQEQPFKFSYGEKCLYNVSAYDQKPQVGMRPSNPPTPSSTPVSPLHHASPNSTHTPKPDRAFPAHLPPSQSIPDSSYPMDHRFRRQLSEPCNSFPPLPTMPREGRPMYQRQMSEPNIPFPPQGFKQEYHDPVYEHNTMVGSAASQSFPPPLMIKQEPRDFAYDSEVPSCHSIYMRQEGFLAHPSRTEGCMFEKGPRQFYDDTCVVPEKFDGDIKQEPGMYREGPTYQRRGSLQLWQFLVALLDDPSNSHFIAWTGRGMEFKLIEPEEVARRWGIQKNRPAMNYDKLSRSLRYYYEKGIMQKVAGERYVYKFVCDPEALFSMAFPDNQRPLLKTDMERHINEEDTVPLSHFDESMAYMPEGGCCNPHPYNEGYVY
# How it was run: as §1
sequence,measurement,setting,value
CATTCG,binding signal,FLI1,"1.25 fold enrichment (6-mer frequency, TF over GST control)"
same,binding signal,ELK1,"1.11 fold enrichment (6-mer frequency, TF over GST control)"
same,binding signal,GABPA,"1.17 fold enrichment (6-mer frequency, TF over GST control)"
same,binding signal,ERG,"1.21 fold enrichment (6-mer frequency, TF over GST control)"
same,binding signal,ELF1,"1.28 fold enrichment (6-mer frequency, TF over GST control)"
same,binding signal,EHF,"1.08 fold enrichment (6-mer frequency, TF over GST control)"
same,binding signal,SPI1,"1.26 fold enrichment (6-mer frequency, TF over GST control)"
same,binding signal,SPIB,"1.15 fold enrichment (6-mer frequency, TF over GST control)"
same,binding signal,ELK3,"1.24 fold enrichment (6-mer frequency, TF over GST control)"
same,binding signal,FEV,"1.17 fold enrichment (6-mer frequency, TF over GST control)"
same,binding signal,ETV5,"1.09 fold enrichment (6-mer frequency, TF over GST control)"
same,binding signal,HSF1,"1.64 fold enrichment (6-mer frequency, TF over GST control)"
same,binding signal,SPIC,"1.3 fold enrichment (6-mer frequency, TF over GST control)"
same,binding signal,ELF4,"1.18 fold enrichment (6-mer frequency, TF over GST control)"
same,binding signal,ELK4,"1.05 fold enrichment (6-mer frequency, TF over GST control)"
same,binding signal,ETV2,"1.22 fold enrichment (6-mer frequency, TF over GST control)"
same,binding signal,ELF3,"1.25 fold enrichment (6-mer frequency, TF over GST control)"
same,binding signal,CRX,"1.14 fold enrichment (6-mer frequency, TF over GST control)"
same,binding signal,ETV1,"1.16 fold enrichment (6-mer frequency, TF over GST control)"
